Rab9 prom act: activators of Rab9 promoter. 320,000 tested, 2.8% active. Huh7 Rab9 promoter-luciferase reporter, luminescence, 24 h. Potency, µM (titrated, usually from 9.22 µM), for inactives: top-dose activation, negative = inhibition, actives largely listed as activators. AID 485297; also: % of control where 0% means no effect; nearly all actives have a fitted effect of over 60% in size
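Quantitative HTS format; Huh7 Rab9-luciferase reporter cells (1500/well) receive compound 2 h post-plating, incubate 24 h at 37 °C, then get luciferase reagent for 10 min before luminescence reading.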
ELG1 genotox: inducers of genotoxicity in HEK293T ELG1-luciferase cells; 330,000 tested, 1.3% active; HEK293T ELG1-luciferase reporter, luminescence, 16 h; Potency, µM (doses to about 46 µM), for the others: at the top dose activity change, positive = activation, most hits filed as activators; also: % of control where 0% means no effect; nearly all actives have a fitted effect of over 60% in size
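HEK293T cells expressing luciferase-tagged ELG1 were exposed to compound or DMSO vehicle for 16 hr at 37 °C and 5% CO2. Luciferase activity was then measured with ONE-Glo after 30 min at room temperature.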
KinaseGlo FLuc: Kinase-Glo luciferase inhibition (counter-screen). Kinase-Glo luciferase, ATP luminescence, 8 min. 200,000 tested, 0.28% active. Potency, µM (series often up to 38.3 µM), without a hit: at the highest dose activity change, negative = inhibition, usual class: inhibitors; also: % is scaled to controls: 0 for no effect and ±100 for the full control effect; nearly all actives have a fitted effect of over 60% in size
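Inhibition of Kinase-Glo luciferase light generation was assessed at 10 uM ATP in pH 7.2 imidazole buffer, with luminescence measured after eight minutes at ambient temperature.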
NPC1 promoter act: NPC1 promoter activation. Potency, µM (highest dose often 9.22 µM), for the others: at the highest dose activation, actives largely listed as activators. Huh7 NPC1 promoter luciferase reporter, 24 h. 320,000 tested, 2.4% active; also: % of control where 0% means no effect; nearly all actives have a fitted effect of over 60% in size
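Readout is luciferase luminescence, reflecting NPC1 promoter activation in stably transfected Huh7 cells after 24 h compound exposure at 37 °C in reduced-serum medium with 10% FBS.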
SMN2 splice up: enhancers of SMN2 splice variant expression | HEK293 SMN2-luciferase splicing reporter, luminescence, 30-36 h | Potency, µM (top dose mostly 46.1 µM), for the others: at the highest dose activity change, positive = activation, actives largely listed as activators | 210,000 tested, 2.8% active; also: % of control where 0% means no effect; nearly all actives have a fitted effect of over 55% in size
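HEK293 cells carry an SMN2 […]–luciferase reporter in which exon 7 inclusion puts luciferase in frame. Cells were plated 10-12 h before compound addition, then incubated 30-36 h at 37C. ONE-Glo luminescence was read; sodium butyrate at 4.5 mM final served as control.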
FLuc modulator: inhibits or activates purified firefly luciferase, miR-21 counter-screen; Potency, µM (titrated, usually from 57.5 µM), for the others: at the highest dose activity change, negative = inhibition, hits mostly inhibitors; 360,000 tested, 6.9% active; AID 588342; P08659; purified FLuc, Km substrates, luminescence inhibition;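 also: plate controls were vehicle for no effect and reference inhibitor for full effect; nearly all actives have a fitted effect of over 55% in size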
Target sequence (P08659 whole entry, looked up): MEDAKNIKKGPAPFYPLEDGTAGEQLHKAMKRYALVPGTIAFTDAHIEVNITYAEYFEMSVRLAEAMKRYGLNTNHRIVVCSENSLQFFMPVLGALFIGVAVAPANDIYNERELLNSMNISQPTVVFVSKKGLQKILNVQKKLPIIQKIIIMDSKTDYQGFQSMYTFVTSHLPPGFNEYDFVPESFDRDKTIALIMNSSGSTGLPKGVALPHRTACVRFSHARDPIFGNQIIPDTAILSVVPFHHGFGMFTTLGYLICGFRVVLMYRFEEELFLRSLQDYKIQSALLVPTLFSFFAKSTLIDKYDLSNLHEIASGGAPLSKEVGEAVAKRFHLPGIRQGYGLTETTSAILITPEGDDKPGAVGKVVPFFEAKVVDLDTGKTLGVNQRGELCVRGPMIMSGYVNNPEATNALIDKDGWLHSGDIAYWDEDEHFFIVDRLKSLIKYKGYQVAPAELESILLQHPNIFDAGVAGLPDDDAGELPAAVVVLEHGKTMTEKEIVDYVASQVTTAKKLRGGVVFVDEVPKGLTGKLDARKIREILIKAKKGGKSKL
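Purified P. pyralis luciferase (10nM final) with 10uM D-luciferin and 10uM ATP (Km levels) in 50mM Tris acetate pH 7.5, 10mM Mg acetate, 0.01% Tween-20, 0.05% BSA; qHTS 6-point titration, ~60 µM downward; luminescence read.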
* hit, by the source's call; ! = a repeat was not active; [ ] = remark or other dose. This is a sample that favours compounds with a hit; in the whole collection about 7.5% have one here. Calls follow the shape of the dose curve; as a rule, active = well fitted curve in the direction sought with a large enough effect; inconclusive = small, poorly fitted or top-dose-only effect, or another doubt; inactive = no such curve, though single readings can be large; an effect the other way counts as inactive or inconclusive. Potency is read from the fitted curve at half-maximal effect.

CC(=O)/C=C1\C(=O)N(C)c2ccccc21 was read as Rab9 prom act -43.9%[46.1 µM] and NPC1 promoter act -30.1%[46.1 µM].
Screening Cc1ccc2c(CC(=O)Nc3ccc(S(=O)(=O)N4CCCCC4)cc3)coc2c1 returned SMN2 splice up -10.0% and FLuc modulator -6.1%.
For CCOC(=O)c1cnn2c(C(F)(F)F)cc(-c3ccc(Br)cc3)nc12 the results were FLuc modulator 1.5%.
Screening COc1ccc(C2C(C#N)=C(C)NC(C)=C2C(=O)OC(C)C)c(OC)c1 (stereo unspecified) returned Rab9 prom act 2.1%, ELG1 genotox 6.5%, KinaseGlo FLuc -4.2%, NPC1 promoter act -4.3%, SMN2 splice up 20.5% and FLuc modulator -3.0%.
O=C(O)/C=C/c1cccc(NC(=O)Nc2ccc([N+](=O)[O-])cc2)c1 was read as Rab9 prom act 4.5%, ELG1 genotox 0.2%, NPC1 promoter act -5.3% and FLuc modulator 7.57µM*.
`O=C(CC(Nc1ccc(F)cc1)C(=O)OCC(=O)c1cccs1)c1ccccc1` (stereo unspecified) gave Rab9 prom act 4.47µM*, ELG1 genotox inconclusive, KinaseGlo FLuc 1.0%, NPC1 promoter act inconclusive, SMN2 splice up inconclusive and FLuc modulator inconclusive.
Screening CCc1nnc(NC(=O)COC(=O)c2cc(OC)cc(OC)c2)s1 returned ELG1 genotox 0.6%.
For Cc1cccc(-n2ncc3c(NCCN4CCOCC4)ncnc32)c1 the results were Rab9 prom act 28.6%, ELG1 genotox 0.2%, KinaseGlo FLuc 0.4%, NPC1 promoter act 26.3%, SMN2 splice up -8.9% and FLuc modulator inconclusive.
For COc1cccc(-n2c(SCC(=O)N3CCc4ccccc43)nc3c([nH]c4ccccc43)c2=O)c1 the results were FLuc modulator 0.1%.
For Cc1cccc(-c2nc3cc([N+](=O)[O-])ccc3o2)c1 the results were Rab9 prom act 1.58µM*, ELG1 genotox 16.4µM*, KinaseGlo FLuc -28.6%, NPC1 promoter act 3.55µM*, SMN2 splice up 15.8µM* and FLuc modulator 1.69µM*.
`CN(C)C(=O)c1sccc1Oc1ccc(F)cc1[N+](=O)[O-]` gave Rab9 prom act -1.5%, ELG1 genotox 3.6%, KinaseGlo FLuc -1.4%, NPC1 promoter act 3.7%, SMN2 splice up 3.5% and FLuc modulator -1.0%.
CC1=C(C(=O)Nc2ccccc2)C(c2ccccn2)n2nc(SCc3ccccc3Cl)nc2N1 (stereo unspecified) was read as SMN2 splice up -3.6% and FLuc modulator -0.7%.
`COc1ccccc1/C=C1\SC(=S)N(CC(=O)NC2CCS(=O)(=O)C2)C1=O` (stereo unspecified) gave Rab9 prom act 3.2%, ELG1 genotox -0.1%, NPC1 promoter act -2.7% and FLuc modulator 13.5µM*.
Screening O=C(Nc1ccccc1)Nc1cc(Cl)cc(Cl)c1 returned Rab9 prom act inconclusive, ELG1 genotox -1.4%, KinaseGlo FLuc 2.0%, NPC1 promoter act 10.8%, SMN2 splice up -8.7% and FLuc modulator 26.9µM*.
Screening CC(C)(C)c1ccc(NC(=O)c2c(F)cccc2Cl)cc1 returned Rab9 prom act inconclusive, ELG1 genotox 6.9%, NPC1 promoter act 12.1% and FLuc modulator 16.9µM*.
Cc1ccccc1C(=O)Nc1nnc(S(=O)(=O)N2CCCCCC2)s1 was read as Rab9 prom act -0.3%, ELG1 genotox 0.0%, NPC1 promoter act -6.6% and FLuc modulator 13.5µM*!.
`O=S(=O)(c1cccc2nonc12)N1CCN(c2ccc(F)cc2)CC1` gave Rab9 prom act -8.1%, ELG1 genotox 6.0%, KinaseGlo FLuc -1.0%, NPC1 promoter act -1.5% and FLuc modulator 26.9µM*.
Screening COCc1nc2oc3ccccc3c(=O)c2cc1C(=O)OC returned Rab9 prom act 4.47µM*, ELG1 genotox inconclusive, NPC1 promoter act inconclusive and FLuc modulator 15.1µM*.
`Cc1cccc2c3nc4ccccc4nc3n(C)c12` gave Rab9 prom act 4.47µM*, ELG1 genotox 5.0%, NPC1 promoter act 1.41µM* and FLuc modulator 2.39µM*.
Clc1ccc(-c2csc(N/N=C/c3ccco3)n2)cc1 was read as Rab9 prom act inconclusive, ELG1 genotox 3.3%, NPC1 promoter act inconclusive and FLuc modulator 13.5µM*.
`O=C(Nc1ccccc1O)c1csc2c1CCCC2` gave Rab9 prom act inconclusive, ELG1 genotox inconclusive, KinaseGlo FLuc -1.6%, NPC1 promoter act inconclusive, SMN2 splice up 15.8µM* and FLuc modulator 9.53µM*.
Screening O=C(Nc1cc(S(=O)(=O)N2CCCC2)ccc1Cl)c1cc(F)c(F)c(F)c1F returned ELG1 genotox -0.7%.
`CN(CC(=O)Nc1ccc(Cl)c(Cl)c1)C(=O)c1cccc2cccnc12` gave Rab9 prom act 4.4%, ELG1 genotox 0.4%, NPC1 promoter act -4.8% and FLuc modulator 2.7%.
For O=C(/C=C/c1ccccc1[N+](=O)[O-])N1CCN(C(=O)c2ccco2)CC1 the results were Rab9 prom act -0.3%, ELG1 genotox 1.1%, KinaseGlo FLuc -0.4%, NPC1 promoter act -5.1%, SMN2 splice up 6.6% and FLuc modulator -1.8%.
COc1ccc(N=C2C(=Nc3ccc(OC)cc3)N(c3ccccc3)C(=S)N2C(=O)c2ccc(Cl)cc2)cc1 was read as Rab9 prom act 17.5%, ELG1 genotox inconclusive, KinaseGlo FLuc -4.3%, NPC1 promoter act 2.4%, SMN2 splice up 25.1µM* and FLuc modulator inconclusive.
For O=C1NCCC/C1=N/Nc1ccc(F)cc1 the results were Rab9 prom act -1.4%, ELG1 genotox inconclusive, KinaseGlo FLuc -8.5%, NPC1 promoter act -1.1%, SMN2 splice up 8.3% and FLuc modulator -4.9%.
Screening CC1CCc2c(sc(NC(=O)c3ccc(N4C(=O)CCC4=O)cc3)c2C(N)=O)C1 (stereo unspecified) returned Rab9 prom act 1.7%, ELG1 genotox -0.1%, NPC1 promoter act -3.6% and FLuc modulator 9.53µM*.
For COc1ccccc1C(=O)NNC(=O)c1ccc(NC(=O)CC(C)C)cc1 the results were Rab9 prom act 9.1%, ELG1 genotox 1.7%, NPC1 promoter act 1.1% and FLuc modulator -12.1%.
O=C(COc1ccccc1)Nc1cccc(-c2cn3cccnc3n2)c1 was read as Rab9 prom act inconclusive, ELG1 genotox -7.4%, NPC1 promoter act 14.0% and FLuc modulator 15.1µM*.
`CCCCCC(=O)N1CC2(CC(c3cccc(NC(=O)COc4ccc(Cl)cc4)c3)=NO2)C[C@@H]1C(N)=O` (stereo partly specified) gave Rab9 prom act -4.5%, ELG1 genotox -10.4%, NPC1 promoter act -0.6% and FLuc modulator 13.5µM*.

Assay outcomes (PubChem BioAssay)
